Experimental data from PubChem BioAssay (NCATS).
Where “and” joins values, the source holds several entries; their conditions need not be identical. Equal values may be shown once. Inconclusive results are not listed. Unmarked numbers belong to inactive results. Calls come from the whole dose curve; as a rule, active = well fitted curve in the direction sought with a large enough effect; inconclusive = small, poorly fitted or top-dose-only effect, or another doubt; inactive = no such curve, though single readings can be large or run the other way.

Experiment: qHTS Assay for Identifying Gametocytocidal Compounds (AID 743244);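 note: actives lower the fluorescent signal which means gametocytes are killed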
Conditions: P. falciparum 3D7 stage III-V gametocytes, alamarBlue, 72 h; max response: stronger effect = lower value
How it was run: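 A resazurin-based viability read-out was applied to mature P. falciparum gametocytes: 72 h compound treatment, then 24 h dye incubation, with falling fluorescence signalling gametocytocidal effect.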
% is set by controls: 0 for no effect and ±100 for the full control effect.

Row | Structure (SMILES) | max response
1 | C[C@]12CCC(=O)C=C1C=C[C@@H]1[C@@H]2CC[C@@]2(C)[C@H]1CC[C@@]2(O)CCC(=O)O | 16.5%
2 | C#CC(C)(O)CC (centres undefined) | 4.2%
3 | CCC(N)Cc1c[nH]c2ccccc12 (centres undefined) | 2.35% and -8.43%
4 | C[C@@H](Cc1ccccc1)N(C)C | -7.23%
5 | c1cc2c(c(NC3=NCCN3)c1)CCCC2 | -7.43%
6 | C[N+]1(C)CCCCC1COC(=O)C(O)(c1ccccc1)c1ccccc1 (centres undefined) | -10.4%
7 | CCC1(c2ccccc2)C(=O)NC(=O)NC1=O | 6%
8 | O[C@H]1[C@H]2[C@H](O)CCCN2C[C@H]1O | -8.84%
9 | CCOC(=O)/C=C(C)/C=C/C[C@@H](C)CCCC(C)C | 10.1%
